Test results published in PubChem BioAssay AID720519 (National Center for Advancing Translational Sciences (NCATS), 2013).
Records with an inconclusive call do not appear. The source made the active and inactive calls. Calls come from the whole dose curve; as a rule, active = well fitted activation curve with a large enough effect; inconclusive = small, poorly fitted or top-dose-only effect; inactive = flat fitted curve, though single readings scatter.

Assay: qHTS for Inhibitors of Cell Surface uPA Generation: Confirmatory Assay for Cherry-picked Compounds
Details: cell surface uPA activity generation, qHTS confirmation; series mostly up to 115 µM
Outline: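 RAW 264.7 cells at 4000/well, incubated overnight, then treated with compounds. After 24 h at 37 C, viability was read by ATPlite luminescence. An increase in signal indicates blocked uPA-dependent LF entry.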

Potency, inactive:
CCOC(=O)N1CCN(C(=O)c2ccc3c(c2)sc2nc(-c4ccc(OC)cc4)cn23)CC1, CC(CCc1ccccc1)NC(=O)c1ccc(NC(=O)c2cccc(Br)c2)cc1 (stereo not given), COc1cccc(CN(C)C(=O)c2cc(S(=O)(=O)N3CCCC3)ccc2C)c1OC, CCOC(=O)Oc1c(OC)cc(C(=O)O[C@@H]2C[C@@H]3CN4CCc5c([nH]c6cc(OC)ccc56)[C@H]4C[C@@H]3[C@H](C(=O)OC)[C@H]2OC)cc1OC, Fc1ccc(N2CCN(c3nc(CN4CCOCC4)nc4scc(-c5ccccc5)c34)CC2)cc1, COc1ccc(N2CCN(C3CCN(S(=O)(=O)c4ccc(F)cc4)CC3)CC2)cc1, CNC(=S)N1C2CCCC1CC(NC(=O)c1ccc(F)cc1)C2 (stereo not given), Cc1nn(C)c(C)c1S(=O)(=O)N1CCC(C(=O)NC2CCCCCC2)CC1, O=C1N[C@@H](Cc2c[nH]c3ccccc23)C(=O)N[C@H]1Cc1ccccc1, CCN1CCN(Cc2ccc(NC(=O)c3cc(NC(=O)c4cncc(-c5cccs5)c4)cc(OC)c3)cc2C(F)(F)F)CC1, O=S(=O)(c1ccc2nc(N3CCN(c4ccccc4)CC3)ccc2c1)N1CCCCC1, CCC1(CC)NC(=O)N(CC(=O)OCC(=O)c2cc(C)c(C)cc2C)C1=O, CCOc1ccc(OCC)c(NC(=O)c2ccc(CNc3c(N4CCCC4)c(=O)c3=O)cc2)c1, CCOc1cc(C(=S)N2CCOCC2)ccc1OC(=O)c1cccc(C)c1, CCCCN(CC(=O)NCc1ccc(F)cc1)C(=O)c1ccco1
